From PubChem BioAssay
Inconclusive results are not listed. Calls of active or inactive are those of the source.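 Rule for the calls, unless noted: active = fitted half-maximal concentration within 10 nM to 100 µM, steepness 0.5 to 2, significant signal drop, low assay interference; inactive = the rest.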

Columns and labels:
[1] = target: GTPase HRas (Homo sapiens) (UniProt P01112); test: inhibitors of GTP binding to wildtype Ras, dose response, biochemical, multiplex bead flow cytometry (AID 1335); conditions: bead-based flow cytometry, Bodipy-GTP binding to GST-Ras; at 100 µM (top of the series)
[2] = yeast TOR pathway RPL19A-GFP modulators, primary screen, cell-based, S. cerevisiae, multiplex flow cytometry (AID 1862; in the data active = percent of DMSO control GFP below about 86%;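 note: lower values mimic rapamycin by blocking the RPL19A rise seen in DMSO cells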); conditions: S. cerevisiae RPL19A-GFP strain, flow cytometry fluorescence, 3 h; at 10 µM; stronger effect = lower value
[3] = modulators of MEP2-GFP levels in yeast, primary screen, S. cerevisiae, multiplex flow cytometry (AID 1867;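 active = GFP response, as percent of the DMSO control, above the screen-wide mean plus 3 SD, about 139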;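 note: median GFP channel fluorescence of barcode-gated MEP2-GFP cells measured by flow cytometry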); conditions: S. cerevisiae MEP2-GFP strain, 3 h, at 10 µM, stronger effect = higher value
[4] = modulators of CIT2-GFP expression in yeast, primary screen, S. cerevisiae, GFP fusion, multiplex flow cytometry (AID 1870;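 active = percent response above a set limit, the screen-wide mean plus 3 SD, cut at about 130% in these data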;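 note: barcoded CIT2-GFP strain pooled with four other GFP strains with rapamycin as positive control; median GFP fluorescence per well over plate mean of DMSO wells so 100% = DMSO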); conditions: 3 h, at 10 µM, stronger effect = higher value
[5] = modulators of LAP4-GFP expression in yeast, primary screen, S. cerevisiae, multiplex flow cytometry (AID 1873;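 active = GFP signal, as percent of the solvent control, above the screen mean plus 3 SD, about 149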); conditions: 3 h, at 10 µM, stronger effect = higher value
[6] = modulators of AGP1-GFP expression in yeast TOR pathway, primary screen, cell-based, multiplex flow cytometry, S. cerevisiae (AID 1887;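 active = GFP signal above the screen-wide mean plus 3 SD, that is over about 124.5% of the solvent control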;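 note: AGP1-GFP fusion strain of S. cerevisiae within a five-strain barcoded multiplex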); conditions: 3 h, at 10 µM, stronger effect = higher value
[7] = inhibitors of CD8+ T cell-vesicle binding, pilot screen, LFA-1/ICAM-1 modulator project, MLPCN validation set, flow cytometry (AID 2523;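 active = response below a set limit, under 55% cells CD8-positive and vesicle-bound, and CD8 cells' 90th-percentile brightness under 279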;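 for vesicle binding response: mean PE anti-B7-1 fluorescence of CD8+ cells relative to row control; 100% = QL9-loaded vesicles with DMSO vehicle in the same plate row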); conditions: 2C mouse CD8+ T cells, at 7 µM, stronger effect = lower value; double positive events: measured here: CD8+/vesicle+ event percentage
[8] = target: Integrin beta-1 (Homo sapiens) + Integrin alpha-4 (Homo sapiens) (UniProt P13612+P05556); test: inhibition of HUTS-21 binding to VLA-4, pilot screen, VLA-4 allosteric modulator project, U937 cells, HUTS-21 mAb, flow cytometry, validation set (AID 2674;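 active = inhibition above 50%, about 3 SD of the validation set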;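 note: antibody binding induced by the VLA-4 ligand LDV present at three times its Kd; 0% = LDV ligand with antibody and no compound and 100% = antibody without LDV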); conditions: HUTS-21 LIBS mAb binding, at 6.7 µM, stronger effect = higher value
[9] = superoxide lowering in aged yeast cells, pilot screen, validation compound set (AID 2706;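 active = superoxide response below 65% of plate, a cut near 3 SD across the whole screen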;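 note: yeast exposed to compound for one week at 30 degrees C before staining; 100% = mean of all compound wells on the same plate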); conditions: S. cerevisiae aging, superoxide DHE fluorescence; at 10 µM; stronger effect = lower value
[10] = target: Beta-adrenergic receptor kinase 1 (Homo sapiens) (UniProt P25098); test: GRK2 binders displacing RNA aptamer, biochemical, validation, human GRK2, bead flow cytometry (AID 488806;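 active = aptamer binding inhibition above 30%, about 3 SD of noise from non-fluorescent compounds; inactive = inhibition at or below 30%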); conditions: bead-bound GRK2, FAM-aptamer displacement, at 10 µM, stronger effect = higher value
[11] = target: Beta-2 adrenergic receptor (Homo sapiens) (UniProt P07550); test: beta2AR agonists driving receptor internalization, pilot screen, cell-based, FAP fluorogen, flow cytometry, validation set (AID 504459;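 active = percent response above 42, roughly 3 SD of non-fluorescent test compounds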;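 note: agonist-driven loss of surface beta2AR via internalization measured by FAP dye flow cytometry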); conditions: Am2.2-beta2AR cells, FAP surface receptor flow cytometry; at 10 µM; stronger effect = higher value
[12] = target: AP-2 complex subunit beta (Homo sapiens) (UniProt P63010); test: inhibitors of arrestin peptide binding to AP2, pilot screen, biochemical, validation set, GST-AP2 beads, flow cytometry (AID 504541;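 active = inhibition above 54%, about 3 SD of non-fluorescent compounds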;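 note: AP2 carries R879A mutation and is captured from E. coli lysate; bead-bound FITC arrestin peptide fluorescence measuring arrestin peptide binding to AP2; 0% = DMSO wells and 100% = excess unlabeled arrestin peptide control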); conditions: FITC arrestin peptide, at 10 µM, stronger effect = higher value
[13] = yeast V-ATPase proton transport modulators, S. cerevisiae, pHLuorin, HTS validation (AID 504600; in the data active = response above about 15%;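 note: plate controls were DMSO for no effect and reference compound for full effect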); conditions: S. cerevisiae pHLuorin cytosolic pH, at 10 µM, stronger effect = higher value
[14] = tested on: anti-desmoglein-3 scFv antibody binding to human DSG3; test: inhibitors of anti-DSG3 scFv binding to DSG3, pilot screen, biochemical, validation compound set, bead-based, flow cytometry (AID 588368;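 active = binding below the plate cutoff, the plate median minus 3 SD, with a reading above zero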;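 note: signal is the median channel fluorescence of bead-bound GFP antibody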); conditions: Protein G beads, DSG3-Fc, scFv-GFP binding, at 10 µM, stronger effect = lower value
[15] = tested on: Botulinum neurotoxin type F light chain protease (Clostridium botulinum); test: Botulinum neurotoxin type F light chain protease inhibition, multiplex microsphere flow cytometry, validation set (AID 588459; call rule not given here); conditions: multiplex microsphere protease substrate cleavage assay, at 10 µM, stronger effect = higher value
[16] = target: Botulinum neurotoxin type A (Clostridium botulinum) (UniProt P0DPI0); test: BoNT/A light chain protease inhibitors, biochemical, multiplex microsphere flow cytometry, validation set (AID 588460; call rule not given here); conditions: at 10 µM, stronger effect = higher value
[17] = target: Lethal factor (Bacillus anthracis) (UniProt P15917); test: Lethal factor protease inhibitors, Bacillus anthracis, multiplex microsphere cleavage assay, validation set (AID 588461; call rule not given here); conditions: flow cytometry, at 10 µM, stronger effect = higher value
[18] = inhibitors of fungal efflux pumps CDR1, CDR2, MDR1, pilot screen, validation compound set, multiplex, phenotypic (AID 588506;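 active = efflux inhibition above 0.42, the validation set average plus 4 SD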;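 note: Nile Red retained in cells so higher fluorescence means more efflux inhibition; 0 = negative control wells and 1 = enniatin B 25 µM full block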); conditions: S. cerevisiae pump-expressing triplex, Nile Red efflux flow cytometry; at 10 µM; stronger effect = higher value
[19] = target: ATP-binding cassette sub-family B member 6 (Homo sapiens) (UniProt Q9NP58); test: ABCB6 transporter inhibitors, pilot screen, K562-ABCB6 cells, flow cytometry, validation set (AID 588550;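 active = inhibition above the screen-wide mean plus 3 SD, about 51%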;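 note: 0% = DMSO wells and 100% = benzethonium chloride 70 µM positive control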); conditions: K562-ABCB6 porphyrin accumulation, 1 h, at 10 µM, stronger effect = higher value
[20] = promoters of myeloid differentiation in arrested cells, primary screen, cell-based, GFP/MAC1 double positive, flow cytometry, validation set (AID 588685;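 active = differentiation response of at least 50%, scaled between solvent and reference control, from cells with both markers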;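 note: compound exposure lasts four days before antibody staining and flow analysis; 0% = DMSO wells and 100% = 5 µM fulvestrant positive control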); conditions: ER-HoxA9 marrow cells, stronger effect = higher value

GTPase HRas (Homo sapiens), sequence (P01112 whole entry, looked up): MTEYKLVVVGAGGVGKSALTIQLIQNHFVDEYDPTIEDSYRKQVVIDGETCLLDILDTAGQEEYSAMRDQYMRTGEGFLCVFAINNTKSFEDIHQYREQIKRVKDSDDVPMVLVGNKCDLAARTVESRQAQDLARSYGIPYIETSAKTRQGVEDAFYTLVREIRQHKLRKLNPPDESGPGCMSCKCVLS
Botulinum neurotoxin type A (Clostridium botulinum), sequence (P0DPI0 whole entry, looked up): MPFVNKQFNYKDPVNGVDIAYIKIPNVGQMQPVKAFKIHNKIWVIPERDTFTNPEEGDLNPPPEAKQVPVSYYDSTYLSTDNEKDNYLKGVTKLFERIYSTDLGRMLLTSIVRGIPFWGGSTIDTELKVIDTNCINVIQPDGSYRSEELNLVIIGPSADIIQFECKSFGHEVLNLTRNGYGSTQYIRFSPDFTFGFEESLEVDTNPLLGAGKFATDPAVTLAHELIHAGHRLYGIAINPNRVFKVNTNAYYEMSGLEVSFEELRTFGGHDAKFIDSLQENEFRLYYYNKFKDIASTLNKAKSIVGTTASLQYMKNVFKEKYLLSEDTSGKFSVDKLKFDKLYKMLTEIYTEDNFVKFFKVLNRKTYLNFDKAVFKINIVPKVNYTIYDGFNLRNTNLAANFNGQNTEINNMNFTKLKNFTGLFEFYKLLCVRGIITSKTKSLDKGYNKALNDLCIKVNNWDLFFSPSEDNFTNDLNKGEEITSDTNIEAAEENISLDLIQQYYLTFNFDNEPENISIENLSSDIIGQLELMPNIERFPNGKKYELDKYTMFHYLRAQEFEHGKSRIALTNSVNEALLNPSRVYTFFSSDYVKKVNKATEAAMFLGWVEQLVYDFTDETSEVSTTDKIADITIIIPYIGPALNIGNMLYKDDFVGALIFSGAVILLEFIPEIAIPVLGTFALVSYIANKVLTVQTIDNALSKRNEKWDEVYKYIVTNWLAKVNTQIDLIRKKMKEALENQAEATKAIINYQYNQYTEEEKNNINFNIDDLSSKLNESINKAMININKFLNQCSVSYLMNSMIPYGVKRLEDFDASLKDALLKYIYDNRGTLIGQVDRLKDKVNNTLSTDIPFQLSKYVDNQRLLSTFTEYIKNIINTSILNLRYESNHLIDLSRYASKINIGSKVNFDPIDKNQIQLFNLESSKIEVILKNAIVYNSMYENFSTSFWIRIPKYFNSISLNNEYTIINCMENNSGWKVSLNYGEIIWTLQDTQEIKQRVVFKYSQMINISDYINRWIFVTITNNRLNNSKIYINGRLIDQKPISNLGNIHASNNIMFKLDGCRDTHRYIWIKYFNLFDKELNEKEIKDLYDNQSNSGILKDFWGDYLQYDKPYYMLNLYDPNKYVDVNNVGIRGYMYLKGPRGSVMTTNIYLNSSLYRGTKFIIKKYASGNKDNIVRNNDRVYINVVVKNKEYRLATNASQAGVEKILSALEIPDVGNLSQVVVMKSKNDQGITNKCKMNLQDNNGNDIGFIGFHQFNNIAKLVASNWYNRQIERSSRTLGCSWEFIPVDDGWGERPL
Lethal factor (Bacillus anthracis), sequence (P15917 whole entry, looked up): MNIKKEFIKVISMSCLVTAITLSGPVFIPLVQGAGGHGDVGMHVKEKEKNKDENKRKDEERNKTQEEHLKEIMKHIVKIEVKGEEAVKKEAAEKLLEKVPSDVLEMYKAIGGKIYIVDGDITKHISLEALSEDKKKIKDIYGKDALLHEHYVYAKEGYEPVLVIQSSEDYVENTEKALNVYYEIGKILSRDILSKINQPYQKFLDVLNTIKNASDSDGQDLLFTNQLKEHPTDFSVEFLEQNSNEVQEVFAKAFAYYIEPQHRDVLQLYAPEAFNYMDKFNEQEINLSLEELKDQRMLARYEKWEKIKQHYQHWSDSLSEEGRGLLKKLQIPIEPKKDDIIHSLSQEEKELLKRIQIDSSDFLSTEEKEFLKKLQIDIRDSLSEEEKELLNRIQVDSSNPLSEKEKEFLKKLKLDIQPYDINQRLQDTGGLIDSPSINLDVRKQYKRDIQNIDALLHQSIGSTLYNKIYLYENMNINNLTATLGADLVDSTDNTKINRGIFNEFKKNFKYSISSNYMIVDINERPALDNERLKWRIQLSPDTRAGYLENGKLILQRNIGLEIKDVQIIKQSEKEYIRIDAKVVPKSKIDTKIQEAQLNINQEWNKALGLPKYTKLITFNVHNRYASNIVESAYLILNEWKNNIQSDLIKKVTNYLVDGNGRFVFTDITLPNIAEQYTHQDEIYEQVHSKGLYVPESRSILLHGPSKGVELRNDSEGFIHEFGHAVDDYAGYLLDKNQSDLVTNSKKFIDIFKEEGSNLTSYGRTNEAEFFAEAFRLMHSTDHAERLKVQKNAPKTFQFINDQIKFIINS
ATP-binding cassette sub-family B member 6 (Homo sapiens), sequence (Q9NP58 whole entry, looked up): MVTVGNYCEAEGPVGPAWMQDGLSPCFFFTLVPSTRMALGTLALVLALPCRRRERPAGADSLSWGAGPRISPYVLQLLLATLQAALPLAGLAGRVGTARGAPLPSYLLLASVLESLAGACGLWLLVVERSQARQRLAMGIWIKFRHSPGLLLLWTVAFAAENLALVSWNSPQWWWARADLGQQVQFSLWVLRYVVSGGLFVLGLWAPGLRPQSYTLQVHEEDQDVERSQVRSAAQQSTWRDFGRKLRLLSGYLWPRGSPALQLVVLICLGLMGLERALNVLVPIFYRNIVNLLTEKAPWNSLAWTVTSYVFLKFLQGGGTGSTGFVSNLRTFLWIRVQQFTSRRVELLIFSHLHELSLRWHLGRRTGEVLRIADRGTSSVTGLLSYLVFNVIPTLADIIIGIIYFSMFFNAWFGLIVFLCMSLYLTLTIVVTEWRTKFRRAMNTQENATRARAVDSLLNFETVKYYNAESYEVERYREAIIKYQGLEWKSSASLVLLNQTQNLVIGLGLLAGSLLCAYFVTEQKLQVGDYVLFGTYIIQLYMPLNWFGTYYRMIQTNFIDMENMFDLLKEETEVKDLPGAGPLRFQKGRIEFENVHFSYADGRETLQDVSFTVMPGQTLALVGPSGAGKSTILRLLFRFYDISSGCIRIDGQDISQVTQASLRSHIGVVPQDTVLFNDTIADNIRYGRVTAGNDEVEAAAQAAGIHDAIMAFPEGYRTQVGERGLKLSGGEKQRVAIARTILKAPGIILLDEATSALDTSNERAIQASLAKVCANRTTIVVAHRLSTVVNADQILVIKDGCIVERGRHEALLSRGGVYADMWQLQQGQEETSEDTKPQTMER
AP-2 complex subunit beta (Homo sapiens), sequence (P63010 whole entry, looked up, one chain of several): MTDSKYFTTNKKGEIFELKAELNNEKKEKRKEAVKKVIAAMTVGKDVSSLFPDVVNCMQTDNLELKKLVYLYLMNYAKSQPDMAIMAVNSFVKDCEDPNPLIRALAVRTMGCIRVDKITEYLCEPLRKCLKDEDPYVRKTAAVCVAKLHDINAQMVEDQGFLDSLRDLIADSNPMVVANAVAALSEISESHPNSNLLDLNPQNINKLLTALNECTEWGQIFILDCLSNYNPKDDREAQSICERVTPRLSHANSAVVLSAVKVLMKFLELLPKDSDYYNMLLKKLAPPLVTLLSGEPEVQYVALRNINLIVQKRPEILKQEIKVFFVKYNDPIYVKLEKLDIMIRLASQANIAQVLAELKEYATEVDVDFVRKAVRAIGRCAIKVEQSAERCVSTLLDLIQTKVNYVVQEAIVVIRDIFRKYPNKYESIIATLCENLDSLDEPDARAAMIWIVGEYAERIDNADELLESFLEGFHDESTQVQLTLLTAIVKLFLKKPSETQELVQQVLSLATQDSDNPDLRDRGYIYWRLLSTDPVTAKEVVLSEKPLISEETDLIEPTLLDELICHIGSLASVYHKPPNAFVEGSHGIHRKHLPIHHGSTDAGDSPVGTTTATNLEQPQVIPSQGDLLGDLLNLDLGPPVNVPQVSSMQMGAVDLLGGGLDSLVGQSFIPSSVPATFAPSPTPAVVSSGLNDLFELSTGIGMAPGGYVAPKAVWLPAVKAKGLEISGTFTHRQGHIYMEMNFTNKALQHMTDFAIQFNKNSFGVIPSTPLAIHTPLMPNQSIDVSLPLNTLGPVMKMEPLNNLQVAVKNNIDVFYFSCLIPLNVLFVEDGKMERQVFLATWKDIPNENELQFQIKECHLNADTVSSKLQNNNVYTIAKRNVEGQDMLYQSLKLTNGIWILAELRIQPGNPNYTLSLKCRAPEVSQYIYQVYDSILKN
Beta-adrenergic receptor kinase 1 (Homo sapiens), sequence (P25098 whole entry, looked up): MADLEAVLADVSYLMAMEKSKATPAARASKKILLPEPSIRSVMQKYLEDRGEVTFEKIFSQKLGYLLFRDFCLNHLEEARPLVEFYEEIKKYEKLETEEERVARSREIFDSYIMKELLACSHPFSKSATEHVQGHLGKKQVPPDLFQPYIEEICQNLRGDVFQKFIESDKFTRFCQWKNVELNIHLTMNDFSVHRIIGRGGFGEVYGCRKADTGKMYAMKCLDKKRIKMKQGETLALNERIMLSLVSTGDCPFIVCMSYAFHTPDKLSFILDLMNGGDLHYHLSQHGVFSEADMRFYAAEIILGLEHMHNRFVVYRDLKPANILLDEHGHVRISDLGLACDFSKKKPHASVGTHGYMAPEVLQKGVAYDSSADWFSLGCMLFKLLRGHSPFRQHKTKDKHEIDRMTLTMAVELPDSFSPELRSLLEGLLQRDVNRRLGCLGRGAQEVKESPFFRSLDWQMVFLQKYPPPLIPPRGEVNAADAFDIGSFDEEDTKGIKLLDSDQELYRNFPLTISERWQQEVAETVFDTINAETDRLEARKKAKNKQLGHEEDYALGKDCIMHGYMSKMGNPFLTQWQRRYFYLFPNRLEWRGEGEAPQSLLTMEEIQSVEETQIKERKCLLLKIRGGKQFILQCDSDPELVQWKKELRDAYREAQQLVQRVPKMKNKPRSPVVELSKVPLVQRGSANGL

Question: Which GTP binding, percent of control [1] does the source give for `O=C1CN=C(c2ccccc2)c2cc(Br)ccc2N1Cc1cc(=O)n2ccccc2n1` here?
Answer: 64.5%

Question: With `O=C(O)c1cn(Cc2ccc(Br)cc2)c2ccccc12` as the compound, how does the GTP binding, percent of control [1] read?
Answer: 104%

Question: With `CCn1nc(/C=C/c2ccccc2)nc2c(=O)n(C)c(=O)nc1-2` as the compound, how does the GTP binding, percent of control [1] read?
Answer: 76.7%

Question: Which GTP binding, percent of control [1] does the source give for `Cc1cc(OCCCn2cc(C(=O)O)c3ccccc32)ccc1Cl` here?
Answer: 83.9%

Question: With `Cc1ccc(C)c(OCCCn2cc(C(=O)O)c3ccccc32)c1` as the compound, how does the GTP binding, percent of control [1] read?
Answer: 88.6%

Question: For `Cc1sc(-n2c(C)cc(C=C3C(=O)NC(=O)NC3=O)c2C)c(C#N)c1C`, which GTP binding, percent of control [1] is on record?
Answer: 68.9%

Question: Which GTP binding, percent of control [1] does the source give for `Cc1nn(Cc2ccccc2)c(Cl)c1C(=O)O` here?
Answer: 86.7%

Question: With `O=C1NC(=S)N(Cc2ccco2)C(=O)/C1=C\c1cccs1` as the compound, how does the GTP binding, percent of control [1] read?
Answer: 95.1%

Question: With `CCOC(=O)c1c(NC(=O)c2c(N)n(CCCOC)c3nc4ccccc4nc23)sc2c1CCCC2` as the compound, how does the GTP binding, percent of control [1] read?
Answer: 144%

Question: For `CCOCCCn1c(N)c(C(=O)Nc2sc3c(c2C(=O)OC)CCCC3)c2nc3ccccc3nc21`, which GTP binding, percent of control [1] is on record?
Answer: 122%

Question: For `C[C@H](O)[C@H]1CC[C@H]2[C@@H]3CCC4=CC(=O)CC[C@]4(C)[C@H]3CC[C@]12C`, which percent of DMSO control GFP [2] is on record?
Answer: 98.9% (inactive)

Question: And the GFP response vs DMSO [3]?
Answer: 103% (inactive)

Question: What about the percent response of DMSO control [4] of the same compound?
Answer: 91.3% (inactive)

Question: What about the GFP response vs DMSO [5] of the same compound?
Answer: 126% (inactive)

Question: What about the GFP response, % of DMSO [6] of the same compound?
Answer: 89.6% (inactive)

Question: What about the double positive events [7] of the same compound?
Answer: 61%

Question: And the vesicle binding response [7]?
Answer: 104% (inactive)

Question: And the inhibition [8]?
Answer: 11% (inactive)

Question: What about the superoxide response (% of plate) [9] of the same compound?
Answer: 106% (inactive)

Question: And the aptamer binding inhibition [10]?
Answer: 0% (inactive)

Question: What about the response [11] of the same compound?
Answer: -3.16% (inactive)

Question: And the inhibition [12]?
Answer: -3.68% (inactive)

Question: What about the response [13] of the same compound?
Answer: -6.77% (inactive)

Question: And the binding (% of control) [14]?
Answer: 102% (inactive)

Question: What about the inhibition [15] of the same compound?
Answer: -0.6% (inactive)

Question: And the inhibition [16]?
Answer: 0.2% (inactive)

Question: What about the inhibition [17] of the same compound?
Answer: 2.8% (inactive)

Question: What about the efflux inhibition (fraction of control) [18] of the same compound?
Answer: -0.17 (inactive)

Question: And the inhibition [19]?
Answer: 9% (inactive)

Question: And the differentiation response [20]?
Answer: -4.57% (inactive)

Question: With `CCN(CC)c1ccc(/C=N/c2sc3c(c2C#N)C2CCN3CC2)c(O)c1` as the compound, how does the GTP binding, percent of control [1] read?
Answer: 104%

Question: With `Cc1ccc(-n2c(O)c(/C=N/c3ncc(Br)cc3Br)c(=O)[nH]c2=O)cc1` as the compound, how does the GTP binding, percent of control [1] read?
Answer: 116%

Question: What does the source list for `CC12CN3CC(C)(CN(C1)C31CCOCC1)C2=O`?
Answer: percent of DMSO control GFP [2]: 92.6% (inactive); GFP response vs DMSO [3]: 145% (active); percent response of DMSO control [4]: 101% (inactive); GFP response vs DMSO [5]: 90.2% (inactive); GFP response, % of DMSO [6]: 94.5% (inactive); double positive events [7]: 65.1%; vesicle binding response [7]: 166% (inactive); inhibition [8]: 5.49% (inactive); superoxide response (% of plate) [9]: 90% (inactive); aptamer binding inhibition [10]: 2% (inactive); response [11]: 3.7% (inactive); inhibition [12]: 40.7% (inactive); response [13]: -6.81% (inactive); binding (% of control) [14]: 100% (inactive); inhibition [15]: 1.2% (inactive); inhibition [16]: 0.1% (inactive); inhibition [17]: -2.4% (inactive); efflux inhibition (fraction of control) [18]: -0.09 (inactive); inhibition [19]: 13% (inactive); differentiation response [20]: -2.46% (inactive)
